GALK inh – qHTS Assay for Inhibitors of Human Galactokinase (GALK) | Purified GALK, Kinase-Glo residual ATP luminescence | Potency, µM (series often up to 57.5 µM), for the others: at the top dose activity change, negative = inhibition, usual class: inhibitors | hit rate 0.007% among 270,000; further: potency means the concentration at half of the fitted maximal effect
Target sequence (P51570 whole entry, looked up): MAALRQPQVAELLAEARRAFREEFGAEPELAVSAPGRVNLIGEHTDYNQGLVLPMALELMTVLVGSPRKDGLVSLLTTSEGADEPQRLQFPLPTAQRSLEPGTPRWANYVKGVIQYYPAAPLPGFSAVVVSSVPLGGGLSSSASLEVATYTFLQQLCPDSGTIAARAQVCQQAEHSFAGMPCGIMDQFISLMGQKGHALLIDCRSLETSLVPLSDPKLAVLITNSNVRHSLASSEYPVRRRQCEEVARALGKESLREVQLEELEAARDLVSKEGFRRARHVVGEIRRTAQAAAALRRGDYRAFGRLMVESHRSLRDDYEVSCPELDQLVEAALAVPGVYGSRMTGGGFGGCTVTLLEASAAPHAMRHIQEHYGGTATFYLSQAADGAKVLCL
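The enzyme phosphorylates galactose (100 uM) using ATP (35 uM); inhibition is detected as higher residual ATP, quantified by bioluminescence after 1 h reaction at room temperature, pH 8.0.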
CtBP-E1A inh – qHTS Assay for Inhibitors of the CtBP/E1A Interaction. AlphaScreen GST-E1A/His-CtBP binding, 1536-well; hits give low values. activity change, % (no concentration beside the values). hit rate 0.49% among 340,000. AID 651724, 2012; in the data active means activity change below about -65%; inconclusive means mostly about -30% to -63%
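AlphaScreen with 125 nM GST-E1A and 125 nM His-CtBP (5X stocks) in Tris pH 8.0, 300 mM NaCl, BSA, Tween 20, TCEP. Compounds preincubated 2 h at 37 deg C, then glutathione donor/nickel acceptor beads added for 1 h at 37 deg C in dark.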
TrxR1 substrate – qHTS Assay for Substrates of Mammalian Selenoprotein Thioredoxin Reductase 1 (TrxR1): qHTS; Thioredoxin reductase 1, cytoplasmic (Rattus norvegicus), O89049; purified TrxR1 substrate turnover, NADPH consumption readout; Potency, µM (doses to about 114 µM), for inactives: top-dose activity change, negative = substrate turnover; hit rate 0.01% among 390,000; further: potency means the concentration at half of the fitted maximal effect; nearly all actives have a fitted effect of over 50% in size
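Rat TrxR1, dispensed at 90 nM, was prereduced with 400 uM NADPH (final) for 5 min at ~22 deg C, then incubated with compound 15 min before 400 uM selenite. A first-read NADPH fluorescence drop versus no-compound background flagged substrates.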
TrxR1 inh – qHTS Assay for Inhibitors of Mammalian Selenoprotein Thioredoxin Reductase 1 (TrxR1): qHTS | Thioredoxin reductase 1, cytoplasmic (Rattus norvegicus), O89049 | recombinant rTrxR1, NADPH fluorescence consumption, selenite substrate | Potency, µM (titrated, usually from 114 µM), inactives show at the top dose activity change, negative = inhibition, actives largely listed as inhibitors | hit rate 1% among 390,000; further: potency means the concentration at half of the fitted maximal effect; nearly all actives have a fitted effect of over 65% in size
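Rat TrxR1 (90 nM in the dispensed reagent) was pre-reduced with 400 uM NADPH for 5 min at room temperature, then incubated with compound for 15 min. After 400 uM selenite was added, NADPH fluorescence (Ex 340/Em 450 nm) was followed for 8 min.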
Eya2 phos inh – qHTS Assay for Inhibitors of the Phosphatase Activity of Eya2 | Potency, µM (titrated, usually from 76.9 µM), for the others: at the top dose activity, negative = inhibition, most hits filed as inhibitors | hit rate 0.006% among 330,000 | Protein phosphatase EYA2 (Homo sapiens), O00167 | recombinant Eya2, OMFP fluorescence dephosphorylation (OMFP is methylfluorescein phosphate) | AID 488837, 2010; further: potency means the concentration at half of the fitted maximal effect
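Eya2 protein (added as 0.2 uM solution) was preincubated with compound for 10 min at ambient temperature in 50 mM HEPES pH 7.5, 50 mM NaCl, 5 uM MgCl2, 0.05% BSA, 1 mM DTT. OMFP (added at 50 uM) then reacted 10 min; fluorescence read at 485/525 nm.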
Six1-Eya2 inh – qHTS Assay for Inhibitors of the Six1/Eya2 Interaction; AlphaScreen GST-Six1/His-Eya2 binding, biochemical; hits give low values; activity change, % (concentration not given with the values); hit rate 0.56% among 360,000; in the data active means activity change below about -65%; inconclusive means mostly about -30% to -63%
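Six1/Eya2 binding was read as AlphaScreen signal after compounds were pinned into GST-Six1 plus His-tagged Eya2 (5X stock 250/500 nM) in pH 8.0 Tris/NaCl/TCEP buffer, beads added, then incubated 1 h, 37 C, dark.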
Numbers without * were called inactive; ? = inconclusive; / = no result shown; [ ] = dose if it differs, or a comment. Sampled rows, rich in hits. Any-hit rate of the full collection: about 1.5%. Unless noted, the call rests on the fitted dose curve; in most records, active means well fitted curve in the direction sought with a large enough effect; inconclusive means small, poorly fitted or top-dose-only effect, or another doubt; inactive means no such curve, though single readings can be large; an effect the other way counts as inactive or inconclusive. On the % scale 0 is the no-effect control and ±100 the full control effect.

SMILES | GALK inh | CtBP-E1A inh | TrxR1 substrate | TrxR1 inh | Eya2 phos inh | Six1-Eya2 inh
CC(/C=C/c1ccco1)=N\NC(=O)CNc1cccc(C)c1 | 1% | -7 | 0% | 17% | 3% | 9
CCOc1ccc(NC(=O)CC2C(=O)N(c3ccccc3)C(=O)N2Cc2cccc(OC)c2)cc1 (stereo not given) | / | / | 0% | 19% | / | /
C=C1C=CS(=O)(=O)N(Cc2ccccc2)C1 | / | / | 8% | 35µM* | / | /
NC(COCc1ccccc1)c1csc(Nc2ccc(C(=O)c3ccccc3)cc2)n1 (stereo not given) | / | -7 | / | / | / | -8
Cc1ccc(NC(=O)c2noc3c2CCC3)cc1C | 1% | 9 | 13% | 50µM* | -16% | -9
C=C(CN(C)C)C(=O)c1ccc(C)cc1C | / | 5 | 15%[11.4 µM] | 2µM* | / | 3
COc1ccc(NC2=C(Cl)C(=O)N(c3ccccc3)C2=O)c(OC)c1 | -2% | 0 | 2% | 13µM* | -29% | -15
CCN(CC)S(=O)(=O)c1cc(OC)ccc1N=Nc1ccc(O)c2ncccc12 | / | / | -7% | 14%[2.29 µM] | -22% | -92*
CCc1ccc(NC(=O)CC2C(=O)N(c3ccccc3)C(=O)N2C(C)C)cc1 (stereo not given) | / | / | -1% | 5% | / | /
O=C(Nc1cccc(S(=O)(=O)N2CCOCC2)c1)C1CCCCN1S(=O)(=O)c1ccccc1 (stereo not given) | / | ? | 2% | 16% | 3% | ?
CN(C)c1ccc(C=c2c3ccccc3n3c2cc(-c2ccccc2)[n+]3C)cc1 | / | 16 | 1%[11.4 µM] | 6%[11.4 µM] | / | ?
CN(C)c1ccc(CNCCC(Cc2ccccc2)c2ccco2)cc1 (stereo not given) | -2% | ? | -3% | -13% | ? | -66*
COc1cc2c(cc1OC)-c1cc(NC3CCCCCC3)nc(=O)n1CC2 | -1% | ? | 38% | 14% | 7% | -71*
NC(=O)c1cc[n+](CC2=C(C(=O)O)N3C(=O)[C@@H](NC(=O)[C@@H](c4ccccc4)S(=O)(=O)[O-])[C@H]3SC2)cc1 | / | / | 13%[57.1 µM] | 45µM* | 5% | /
COc1cc(NS(=O)(=O)c2ccc(C(=O)O)cc2)c2nc(C)ccc2c1 | / | / | 1% | 15%[0.457 µM] | / | /
CCS(=O)(=O)Nc1cccc(-c2ccc3nnc(-c4cccnc4)n3n2)c1 | -4% | -85* | 12% | 21% | 4% | -67*
COc1ccc(CNC(=O)/C=C/c2ccco2)cc1OC | 0% | 0 | 3% | ? | 14% | 14
COc1ccccc1Nc1nc(-c2ccc(F)cc2)c2c(n1)-c1ccccc1OC2 | / | / | 32% | 38% | / | /
O=C(CC(=O)Nc1ccccc1F)Nc1ccc2nc3n(c(=O)c2c1)CCCCC3 | / | / | 0% | 3% | / | /
COCCn1nnnc1C(c1cc2c(C)cc(C)cc2[nH]c1=O)N1CCCCCC1 (stereo not given) | -3% | 6 | 0% | 40µM* | -2% | -2
C=CCn1c(SCCC)nc2ccccc2c1=O | / | / | 5% | 10% | / | /
CN(C)CCCN(C(=O)CCOc1ccccc1)c1nc2c(F)cccc2s1 | -1% | 0 | 18%[57.1 µM] | 0.45µM* | -18% | -7
Cc1ccc(NC(=S)NC(=O)C2CCC2)cc1C | -3% | 9 | 3% | 50µM* | 1% | 2
c1coc(Cn2c(-c3ccco3)nc3ccccc32)c1 | 0% | -23 | 27% | 3.2µM* | -16% | -30
Oc1ccccc1C=NNC(=S)NC1CC2C=CC1C2 (stereo not given) | / | ? | / | / | / | -77*
SMILES | GALK inh | CtBP-E1A inh | TrxR1 substrate | TrxR1 inh | Eya2 phos inh | Six1-Eya2 inh
Cc1cccc(OCC(=O)NCC(=O)N/N=C/c2ccc(O)cc2O)c1 | -1% | / | 3% | 20% | -17% | -85*
Cc1ccc(C)c(NC(=O)c2nc(S(=O)(=O)Cc3ccc(F)cc3)ncc2Cl)c1 | / | / | 3% | 1.6µM* | / | /
Brc1ccccc1/C=N/Nc1ccc2ccccc2n1 | 0% | 9 | -13% | -29% | 1% | -6
COc1ccccc1C(OC(=O)c1cccs1)C(=O)NCc1ccco1 (stereo not given) | 4% | 9 | 4% | 16µM* | -3% | -8
O=C(c1cc2cc(Cl)ccc2[nH]1)N1CCN(c2ccccc2F)CC1 | 1% | 1 | 4% | 9% | -4% | -2
CCn1c(C)nc([N+](=O)[O-])c1C(=O)O | 0% | 7 | 13%[57.1 µM] | 26%[57.1 µM] | 8% | 7
C[N+](C)(C)c1ccc(/C=C/c2ccnc3ccccc23)cc1 | / | / | -1% | ? | / | /
COc1cc(NC(=O)Nc2nnc(N3CCCCCC3)s2)cc(OC)c1 | / | / | 0% | 12% | / | /
CC(NC(=O)COC(=O)c1ccco1)C12CC3CC(CC(C3)C1)C2 (stereo not given) | / | / | 0% | 21% | / | /
Cc1cccc(-c2nnn3c2nc(NCCc2ccc(S(N)(=O)=O)cc2)c2cc(Cl)ccc23)c1 | / | / | 28% | 25% | / | /
Cc1cc2n(n1)SC(Nc1ccc(F)c(Cl)c1)N2 (stereo not given) | -2% | -18 | 3%[57.1 µM] | 14µM* | -3% | -12
COc1ccc(CNC(=O)CCS(=O)(=O)c2cccc3nonc23)cc1 | 0% | 0 | 12%[57.1 µM] | 11µM* | -16% | 5
Cc1ccccc1-c1nc(CS(=O)CC(=O)NC(C)CCc2ccccc2)c(C)o1 (stereo not given) | 0% | -19 | 9% | 2.2µM* | -14% | -7
O=C(NCCn1cc(SCc2ccccc2Cl)c2ccccc21)c1cccs1 | / | / | 4%[11.4 µM] | 9% | / | /
CCC(C)NC(=O)CS(=O)Cc1nc(-c2cccc(OC)c2)oc1C (stereo not given) | 2% | 1 | 10%[57.1 µM] | 25µM* | -20% | -3
CCC1CCCCN1S(=O)(=O)c1ccc(NC(=O)c2nc(S(C)(=O)=O)ncc2Cl)cc1 (stereo not given) | 0% | -2 | -2% | 7.1µM* | 3% | -10
O=C(Cc1ccc(-c2ccccc2)cc1)NCCS(=O)(=O)N1CCN(c2ccc(F)cc2)CC1 | / | / | -2%[57.1 µM] | 19%[57.1 µM] | / | /
CC(=O)c1c2c3c(cccc3n(C)c1=O)C(=O)c1ccccc1-2 | -3% | / | 7%[2.29 µM] | 26%[2.29 µM] | 9% | -22
O=C(NCc1ccccc1F)C1CCN(Cc2cc3ccccc3n2Cc2cccc(Cl)c2)CC1 | / | / | 5%[57.1 µM] | 18%[57.1 µM] | / | /
CCOc1ccc(C(NC(=O)/C=C/c2ccco2)c2ccc(OC)c(OC)c2)cc1 (stereo not given) | -2% | 4 | 1% | 35µM* | 5% | -1
CSC(SC)=C(C#N)C(=O)c1ccccc1 | / | 7 | 4%[57.1 µM] | 18µM* | -7% | -1
O=C(C[n+]1ccccc1Br)c1ccc(Cl)cc1 | / | / | -5% | 9% | / | /

Compound activity from PubChem BioAssay.
